Most compounds without a hit are left out; they make up all but 3.7% or so of the library.
BoNT A protease: inhibitors of Botulinum neurotoxin A light chain protease | multiplex microsphere protease substrate cleavage, flow cytometry | inhibition, % at 10 µM | 360,000 compounds, 0.17% hits; further: plate controls were buffer without enzyme for full effect and enzyme alone for no effect
Bead autofluor: flagged as autofluorescent in microsphere protease counterscreen. compound autofluorescence counterscreen, microsphere flow cytometry; stronger effect = higher value. 360,000 compounds, 3.1% hits. AID 624483. fluorescence intensity (no concentration beside the values); in the data active means fluorescence intensity above about 16000; inconclusive means no clear call, values can overlap the other calls
BJeLR viability: kills HRASV12-expressing BJeLR cells; inhibition, % (test concentration not listed); 300,000 compounds, 0.17% hits; BJeLR (HRASV12) viability, CellTiter-Glo ATP luminescence, 48 h; in the data active means inhibition above about 50%; inconclusive means no clear call, values can overlap the other calls
BoNT F protease: BoNT F light chain protease inhibition | AID 588497 | Multiplex microsphere protease cleavage assay, flow cytometry | inhibition, % at 10 µM | 360,000 compounds, 0.22% hits; in the data active means inhibition above about 35%, passing the limit was not always enough; inconclusive means no clear call, values can overlap the other calls; further: plate controls were buffer without enzyme for full effect and enzyme alone for no effect
BH1578 lux ind: induces V. cholerae light production without autoinducers. 350,000 compounds, 0.16% hits. AID 588436. V. cholerae BH1578 lux reporter, luminescence, 6 h. activation, % at 18.7 µM; in the data active means activation mostly above about 9.7%, no sharp cut-off; inconclusive means no clear call, values can overlap the other calls; inactive means mostly below about 3.7%
Anthrax LF prot: anthrax lethal factor protease inhibition. inhibition, % at 10 µM. 360,000 compounds, 0.12% hits. multiplex microsphere protease cleavage assay, LF. P15917. AID 588501; further: plate controls were buffer without enzyme for full effect and enzyme alone for no effect
Target sequence (P15917 whole entry, looked up): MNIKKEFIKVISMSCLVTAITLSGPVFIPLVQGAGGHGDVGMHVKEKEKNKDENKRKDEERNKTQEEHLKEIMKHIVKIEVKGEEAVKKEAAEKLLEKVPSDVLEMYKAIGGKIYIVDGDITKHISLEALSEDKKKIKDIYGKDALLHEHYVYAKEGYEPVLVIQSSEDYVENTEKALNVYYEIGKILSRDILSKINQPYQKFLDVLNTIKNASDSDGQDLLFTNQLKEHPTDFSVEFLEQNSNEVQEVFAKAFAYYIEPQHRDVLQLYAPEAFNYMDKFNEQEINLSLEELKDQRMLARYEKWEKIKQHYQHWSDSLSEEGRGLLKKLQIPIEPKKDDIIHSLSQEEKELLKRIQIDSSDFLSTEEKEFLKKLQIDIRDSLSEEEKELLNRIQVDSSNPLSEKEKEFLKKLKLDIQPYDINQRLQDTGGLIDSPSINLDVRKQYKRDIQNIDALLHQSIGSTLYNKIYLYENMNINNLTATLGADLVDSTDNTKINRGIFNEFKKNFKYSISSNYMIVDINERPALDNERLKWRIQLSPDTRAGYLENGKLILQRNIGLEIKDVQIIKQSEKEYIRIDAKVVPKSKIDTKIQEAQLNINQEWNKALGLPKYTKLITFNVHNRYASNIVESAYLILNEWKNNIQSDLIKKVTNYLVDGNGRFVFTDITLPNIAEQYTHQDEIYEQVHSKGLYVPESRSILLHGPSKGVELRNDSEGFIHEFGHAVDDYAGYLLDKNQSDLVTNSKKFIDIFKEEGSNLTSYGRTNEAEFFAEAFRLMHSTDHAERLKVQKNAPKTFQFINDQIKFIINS
The depositor's hits bear a star; i = inactive; u = inconclusive; x = no result given; ! = not active in a repeat. Unless noted, no stated cut-off is given here; in the data, active means inhibition above about 30%; inconclusive means no clear call, values can overlap the other calls; inactive means below that.

SMILES	BoNT A protease	Bead autofluor	BJeLR viability	BoNT F protease	BH1578 lux ind	Anthrax LF prot
COC(=O)c1ccc2nc(-c3ccc(OC)c(OC)c3)c(Cc3cccc(F)c3)n2c1	1	6829	x	-6	x	3
CCOC(=O)C(C)n1cnc2c(nnn2Cc2ccc(Cl)cc2)c1=O (stereo not given)	0	7834	-16	3	-12	1
COc1cccc(OC)c1C(=O)N1CCOCC1	u	22982*	-5	1	1	0
C=CCN=C(NC#N)SCCc1ccccc1	-3	20089*	-6	-5	-2	-7
C=CCn1c(CNC(=O)c2ccco2)nnc1SCC(=O)Nc1cccc(F)c1	-1	4602	2	-6	0	-7
O=C(OCC(=O)c1c[nH]c2ccccc12)c1cncc(Br)c1	1	4518	x	-1	-2	0
O=C(/C=C/c1ccccc1)N1CCCN(C(=O)/C=C/c2ccccc2)CC1	0	20323*	-10	-2	-7	-4
CCOc1ccc(C(CN2CCOCC2)C(C)=O)cc1OC (stereo not given)	0	5939	x	-14	x	-8
CNc1nc(Oc2ccccc2C(=O)OC)nc(SC)n1	3	21738*	0	5	i	2
C=CCNC(=O)CCCCCNS(=O)(=O)c1ccc(OC)cc1	2	23119*	1	-1	0	2
COc1ccc(OC)c(NC(=O)Nc2nnc([C@H]3C[C@H](O)[C@@H](CO)O3)s2)c1	0	4016	x	0	i	-7
CCN1C(=O)C(O)(CC(=O)c2ccc3c(c2)OCCO3)c2ccccc21 (stereo not given)	0	5525	3	-4	0	0
O=C(O)CNC(=O)c1ccc(S(=O)(=O)N2CCOCC2)cc1	1	20309*	3	2	0	1
O=C(NCCCN1CCN(Cc2ccccc2)CC1)c1nnc(Cc2c(F)cccc2Cl)o1	0	19523*	7	3	i	-2
Cc1ccc(-c2noc(CSc3nnc(Cc4ccccc4)n3-c3ccc(Cl)cc3)n2)cc1	0	8330	15	-5	i	-5
Cc1c(C(=O)Nc2ccncc2)oc2ccccc12	0	5119	9	-4	0	-7
CC(C)N(Cc1nc(-c2ccccc2)no1)C(=O)Cc1ccccc1	-1	5576	6	-7	0	-1
CC(C)NC(=O)C1(C)CCN1CCC(=O)c1ccccc1 (stereo not given)	0	3108	x	-1	i	-4
CCCCc1ccc(NC=C2C(=O)OC3(CCCCC3)OC2=O)cc1	0	3444	-3	-8	0	0
Nc1ccc(-c2c3ccc(=O)cc-3oc3cc(O)ccc23)cc1C(=O)O	21	9781	2	u	i	128*
CCc1ccccc1NS(=O)(=O)c1cc2c(cc1C)n(C)c(=O)c(=O)n2C	-1	6026	-1	-3	0	-3
COc1cc2cc(C(c3nnnn3C3CCCC3)N3CCCCC3)c(=O)[nH]c2cc1OC (stereo not given)	1	19432*	0	-1	i	2
COc1ccc(S(=O)(=O)N2c3ccc(F)cc3CCC2C)cc1 (stereo not given)	-3	3637	62*	9	0	-9
COc1cccc(C(=O)Nc2c(F)cccc2F)c1	0	4107	-12	7	0	-6
CCOC(=O)c1cnn(CCOC(=O)c2ccccc2F)c1NC(=O)c1ccccc1F	-7	6708	-2	-39	3	-12
SMILES	BoNT A protease	Bead autofluor	BJeLR viability	BoNT F protease	BH1578 lux ind	Anthrax LF prot
CCOc1ccc(C(=O)Nc2ccc(NC(=O)c3ccco3)c(Cl)c2)cc1Cl	0	3179	-1	-10	i	-1
CCCNC(=O)C1(C)CCCN(Cc2csc(-c3ccccc3)n2)C1 (stereo not given)	0	3900	x	6	-1	-2
CCOc1ccc(NC(=O)c2ccc(F)c(S(=O)(=O)N3CCN(c4ccccn4)CC3)c2)cc1	u	16376*	-2	1	i	-2
O=C(NCCCN1CCOCC1)c1ccccc1N1C(=O)[C@@H]2Cc3c([nH]c4ccccc34)C(c3ccccc3)N2C1=O (stereo not given in full)	-1	4103	x	-13	0	-12
Cc1ccc(S(=O)(=O)N2C[C@H]3C(=O)C[C@@H](c4ccc(Cl)cc4)N(S(=O)(=O)c4ccc(C)cc4)[C@H]3C[C@H]2c2ccc(Cl)cc2)cc1	0	6282	x	-5	x	3
CCOC(=O)c1c(CN2CCCCC2)oc2ccc(OC)cc12	1	19520*!	-6	0	-2	0

Screening data as filed in PubChem.
